From PubChem
FLuc counter – qHTS profiling assay for firefly luciferase inhibitor/activator using purifed enzyme and Km concentrations of substrates (counterscreen for miR-21 project); Potency, µM (doses to about 57.5 µM), actives largely listed as inhibitors; Luciferin 4-monooxygenase (Photinus pyralis), P08659; actives 6.9% (n = 360,000); purified FLuc, Km substrates, luminescence inhibition; further: nearly all actives have a fitted effect of over 55% in size
Target sequence (P08659 whole entry, looked up): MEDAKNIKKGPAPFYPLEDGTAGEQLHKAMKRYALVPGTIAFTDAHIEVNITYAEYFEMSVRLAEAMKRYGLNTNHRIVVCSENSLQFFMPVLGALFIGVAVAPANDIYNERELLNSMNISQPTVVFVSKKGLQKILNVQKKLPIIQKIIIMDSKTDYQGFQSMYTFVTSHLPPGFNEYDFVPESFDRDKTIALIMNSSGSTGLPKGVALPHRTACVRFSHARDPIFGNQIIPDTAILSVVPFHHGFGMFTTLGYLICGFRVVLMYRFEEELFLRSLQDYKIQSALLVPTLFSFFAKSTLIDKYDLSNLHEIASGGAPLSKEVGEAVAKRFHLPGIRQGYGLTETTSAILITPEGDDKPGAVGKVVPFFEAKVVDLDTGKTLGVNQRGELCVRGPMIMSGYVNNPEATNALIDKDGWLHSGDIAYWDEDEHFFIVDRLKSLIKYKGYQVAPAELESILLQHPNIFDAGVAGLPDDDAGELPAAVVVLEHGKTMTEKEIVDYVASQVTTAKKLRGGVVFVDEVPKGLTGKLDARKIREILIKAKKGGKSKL
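Purified P. pyralis luciferase, 10 nM final, with Km-level 10 uM D-luciferin and 10 uM ATP in 50 mM Tris acetate pH 7.5, 10 mM Mg acetate, 0.01% Tween-20, 0.05% BSA; 6-point qHTS titration about 60 µM downward; luminescence read.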
SMN2 splice up – qHTS Assay for Enhancers of SMN2 Splice Variant Expression; HEK293 SMN2-luciferase splicing reporter, luminescence, 30-36 h; Potency, µM (titrated, usually from 46.1 µM), hits mostly activators; actives 2.8% (n = 210,000); further: nearly all actives have a fitted effect of over 55% in size
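HEK293 cells carry an SMN2 […]–luciferase reporter in which exon 7 inclusion puts luciferase in frame. Cells were plated 10-12 h before compound addition, then incubated 30-36 h at 37C. ONE-Glo luminescence was read; sodium butyrate at 4.5 mM final served as control.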
NPC1 promoter act – qHTS Assay for NPC1 Promoter Activators; Huh7 NPC1 promoter luciferase reporter, 24 h; Potency, µM (highest dose often 9.22 µM), usual class: activators; actives 2.4% (n = 320,000); further: nearly all actives have a fitted effect of over 60% in size
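NPC1 promoter–luciferase Huh7 cells; 24 h compound; luminescence.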
ELG1 DNA repair – qHTS screen for small molecules that inhibit ELG1-dependent DNA repair in human embryonic kidney (HEK293T) cells expressing luciferase-tagged ELG1. HEK293T ELG1-luciferase reporter, luminescence, 16 h; DNA damage induced by 5-fluorouridine. Potency, µM (titrated, usually from 46.1 µM), most hits filed as inhibitors. actives 2.3% (n = 330,000). AID 504467, 2011; further: nearly all actives have a fitted effect of over 55% in size
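DMSO vehicle served as the neutral condition. Each well held 2,000 cells given 5-fluorouridine plus compound; after 16 hr at 37 °C/5% CO2, ONE-Glo was added and luciferase measured 30 min later.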
ELG1 genotox – qHTS screen for small molecules that induce genotoxicity in human embryonic kidney (HEK293T) cells expressing luciferase-tagged ELG1; actives 1.3% (n = 330,000); Potency, µM (series often up to 46 µM), actives largely listed as activators; HEK293T ELG1-luciferase reporter, luminescence, 16 h; AID 504466, 2011; further: nearly all actives have a fitted effect of over 60% in size
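Cells (2,000/well) expressing the ELG1-luciferase fusion are dosed by pin tool and kept 16 hr at 37 °C, 5% CO2. Signal comes from ONE-Glo luciferase reagent after 30 min at room temperature.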
Rab9 promoter act – qHTS Assay for Rab9 Promoter Activators. Huh7 Rab9 promoter-luciferase reporter, luminescence, 24 h. Potency, µM (doses to about 9.22 µM), usual class: activators. actives 2.8% (n = 320,000); further: nearly all actives have a fitted effect of over 60% in size
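Using Huh7 cells stably transfected with Rab9 promoter–luciferase, compounds were incubated 24 h at 37 °C, 5% CO2; luciferase luminescence was read 10 min after reagent addition.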
Hits are given with their value; [ ] = dose if it differs, or a comment. An excerpt weighted towards active compounds, which were near 9.2% of everything screened. The call rests on the fitted dose curve; in most records, active means well fitted curve in the direction sought with a large enough effect; inconclusive means small, poorly fitted or top-dose-only effect, or another doubt; inactive means no such curve, though single readings can be large; an effect the other way counts as inactive or inconclusive.

`CN(C)c1ccc(C=Nc2ccc(N(C)C)cc2)cc1` gave FLuc counter 8.49µM, SMN2 splice up inactive, NPC1 promoter act inactive, ELG1 DNA repair inconclusive, ELG1 genotox inconclusive and Rab9 promoter act inactive.
Fc1cccc(Cn2ccc(-c3ccc4c(c3)OCO4)n2)c1 was read as FLuc counter 21µM, SMN2 splice up inconclusive, NPC1 promoter act inactive, ELG1 DNA repair inconclusive, ELG1 genotox inactive and Rab9 promoter act inactive.
Screening COc1c(Cl)cc(Br)c(OC)c1C(=O)NC(=O)Nc1nc(C)cc(C)n1 returned FLuc counter inactive, NPC1 promoter act inactive, ELG1 DNA repair inconclusive, ELG1 genotox inactive and Rab9 promoter act inactive.
Nc1nnc(N2CCCCCC2)s1 was read as FLuc counter inactive, SMN2 splice up inactive, NPC1 promoter act inactive, ELG1 DNA repair inactive, ELG1 genotox inactive and Rab9 promoter act inactive.
`O=c1c2ccccc2nnn1COc1ccc(Cl)cc1Br` gave FLuc counter 24µM, SMN2 splice up inconclusive, NPC1 promoter act inconclusive, ELG1 DNA repair inconclusive, ELG1 genotox inconclusive and Rab9 promoter act 3.2µM.
For COc1ccc(OC)c(CCNc2nc3cc(OC)c(OC)cc3c3nc(-c4cccnc4)nn23)c1 the results were FLuc counter inactive and SMN2 splice up inactive.
CCCn1nc(C(=O)Nc2nc(-c3ccccn3)cs2)c2ccccc2c1=O was read as FLuc counter inactive, NPC1 promoter act inactive, ELG1 DNA repair 7.3µM, ELG1 genotox inactive and Rab9 promoter act inactive.
Cc1cc(NC(=O)c2ccccc2Cl)no1 was read as FLuc counter 15.1µM, SMN2 splice up inconclusive, NPC1 promoter act inconclusive, ELG1 DNA repair inconclusive, ELG1 genotox inconclusive and Rab9 promoter act 3.98µM.
`O=C(Nc1ccc2c(c1)OCCO2)c1cccc(Br)c1` gave FLuc counter 1.1µM, NPC1 promoter act 1.3µM, ELG1 DNA repair inconclusive, ELG1 genotox 2.6µM and Rab9 promoter act 1.4µM.
Screening Cc1cn(S(=O)(=O)c2ccc(F)c(Cl)c2)cn1 returned FLuc counter inactive and SMN2 splice up inactive.
O=C(NCc1cccs1)c1ccc(Cn2c(SCc3ccccc3)nc3cccnc32)cc1 was read as FLuc counter 6.7µM.
Screening Cc1ccc(S(=O)(=O)NCc2ccccc2)cc1C(=O)NCC1CCCO1 (stereo not given) returned FLuc counter inactive, NPC1 promoter act inactive, ELG1 DNA repair inactive, ELG1 genotox inactive and Rab9 promoter act inactive.
`O=C(Cn1c(=O)nc(-c2ccccc2)c2cc(Cl)ccc21)Nc1ccc(F)c(Cl)c1` gave FLuc counter inactive and SMN2 splice up inactive.
`CC(/C=N/n1c(COc2ccccc2)n[nH]c1=S)=C\c1ccco1` gave FLuc counter inactive, NPC1 promoter act inactive, ELG1 DNA repair inactive, ELG1 genotox inactive and Rab9 promoter act inactive.
CCn1c(SCC(=O)Nc2ccc(C(C)=O)cc2)nc2nc3c(cc2c1=O)COC(C)(C)C3 was read as FLuc counter inactive, NPC1 promoter act inactive, ELG1 DNA repair inconclusive, ELG1 genotox inconclusive and Rab9 promoter act inconclusive.
For c1ccc2sc(-c3ccc4c(c3)OCO4)nc2c1 the results were FLuc counter 0.54µM, SMN2 splice up 7.1µM, NPC1 promoter act 0.56µM, ELG1 DNA repair inconclusive, ELG1 genotox 0.58µM and Rab9 promoter act 0.32µM.
Screening COc1ccccc1/C=C/C(=O)N1CCOCC1 returned FLuc counter inactive, SMN2 splice up inactive, NPC1 promoter act inactive, ELG1 DNA repair inactive, ELG1 genotox inactive and Rab9 promoter act inactive.
O=C(NC(=O)N1CCN(c2cccc(Cl)c2)CC1)c1ccc(Cl)cc1 was read as FLuc counter inactive, NPC1 promoter act inactive, ELG1 DNA repair inactive, ELG1 genotox inactive and Rab9 promoter act inactive.
CC(C)OC(=O)CSc1nnnn1-c1ccc2c(c1)OCCO2 was read as FLuc counter 17µM, SMN2 splice up inactive, NPC1 promoter act inactive, ELG1 DNA repair inconclusive, ELG1 genotox inactive and Rab9 promoter act inconclusive.
CC(=O)Oc1ccc(C(=O)Cc2ccccn2)c(O)c1 was read as FLuc counter 16.9µM, SMN2 splice up inactive, NPC1 promoter act inactive, ELG1 DNA repair inconclusive, ELG1 genotox inactive and Rab9 promoter act inactive.
`O=C(CCS(=O)(=O)c1ccccc1)N1CCN(c2ccccc2F)CC1` gave FLuc counter 11µM, NPC1 promoter act 1.8µM, ELG1 DNA repair inconclusive, ELG1 genotox 8.2µM and Rab9 promoter act 1.3µM.
N#Cc1ccsc1NC(=O)COC(=O)c1ccc(NC(N)=O)cc1 was read as FLuc counter 5.4µM, SMN2 splice up 13µM, NPC1 promoter act 1.1µM, ELG1 DNA repair inconclusive, ELG1 genotox 21µM and Rab9 promoter act inconclusive.
`C#CCSc1ncc(-c2ccccc2)cn1` gave FLuc counter inconclusive, SMN2 splice up inactive, NPC1 promoter act inactive, ELG1 DNA repair inconclusive, ELG1 genotox inactive and Rab9 promoter act inconclusive.
COc1ccc2ccccc2c1-c1c(OC)ccc2ccccc12 was read as SMN2 splice up inactive.
CCOC(=O)C1CCN(C(=O)c2ccc3c(c2)N=C(CC)c2cc(C)ccc2S3)CC1 was read as FLuc counter inactive and SMN2 splice up inactive.
For Cc1ccc(SCc2nc(-c3ccncc3)no2)cc1 the results were FLuc counter inactive[2.3 µM], SMN2 splice up inactive, NPC1 promoter act inactive, ELG1 DNA repair inactive, ELG1 genotox inactive and Rab9 promoter act inactive.
For COc1nc(N/N=C/c2ccc(-c3cccc([N+](=O)[O-])c3)o2)nc(N2CCOCC2)n1 the results were FLuc counter inactive, SMN2 splice up inactive, NPC1 promoter act inactive, ELG1 DNA repair 2.31µM, ELG1 genotox inactive and Rab9 promoter act inactive.
`CCc1cc(C(=O)Cc2nc3ccccc3s2)c(O)cc1OCC(=O)O` gave FLuc counter 21.3µM, NPC1 promoter act inactive, ELG1 DNA repair inactive, ELG1 genotox inactive and Rab9 promoter act inactive.
Screening N#C/C(=C\c1ccc(-c2nc3ccccc3s2)o1)C(N)=O returned FLuc counter 2.7µM, NPC1 promoter act 3.2µM, ELG1 DNA repair inconclusive, ELG1 genotox inactive and Rab9 promoter act inconclusive.
For O=C(N/N=C/c1ccccn1)c1ccc([N+](=O)[O-])cc1Cl the results were FLuc counter 19µM, NPC1 promoter act inactive, ELG1 DNA repair inconclusive, ELG1 genotox inactive and Rab9 promoter act inactive.
Screening COc1cc2c(cc1OC)C(c1ccc(F)cc1)N(c1ccc(F)cc1)C(=O)C2 (stereo not given) returned FLuc counter inactive and SMN2 splice up inactive.
`COc1ccccc1-n1c(-c2ccccc2)c[n+]2c1CCc1ccccc1-2` gave FLuc counter inactive, SMN2 splice up inactive, NPC1 promoter act inactive, ELG1 DNA repair 3.26µM, ELG1 genotox inactive and Rab9 promoter act inactive.
